Measured values taken from PubChem BioAssay (NCI).
The panel holds about 83,000 compounds, 20% with a hit somewhere; the sample as a whole holds those more often.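 Assay: single dose, 48 h. Readout: percent growth (0 = no net growth; negative = cell death). Active: <10.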 Calls of active or inactive are those of the source.

Experiments:
Assay in all cases: NCI-60 one-dose screen, 48 h (100 = growth as untreated, 0 = no growth, -100 = all killed)
Settings in all cases: 10 µM unless noted
[1] = tested on: DU-145 prostate
[2] = tested on: K-562 leukemia
[3] = tested on: MALME-3M melanoma
[4] = tested on: MDA-MB-231 breast
[5] = tested on: RXF 393 renal
[6] = tested on: SF-268 CNS
[7] = tested on: SF-295 CNS
[8] = tested on: SF-539 CNS
[9] = tested on: UACC-257 melanoma
[10] = tested on: M14 melanoma

Measured: growth

CN1CC[C@H](c2c(O)cc(O)c3c(=O)cc(-c4ccccc4Cl)oc23)[C@H](O)C1
active: [1] 9.08% | [2] 6.14% | [3] -45.3% | [4] 1.35% | [5] -65.5% | [6] 4.21% | [7] 8.48% | [8] -28% | [9] -23.8% | [10] -50.1%

Cc1nc2cc(-c3nn(C(C)C)c4ncnc(N)c34)ccc2o1
inactive: [2] 10.4%
active: [1] 1.98% | [3] -38.7% | [4] -9.12% | [5] -54.3% | [6] 4.35% | [7] -53.9% | [8] -61.7% | [9] -45.3% | [10] -7.38%

Cc1cc(-c2cc(OC(=O)c3ccccc3)ccc2Cl)cc2nnc(Nc3ccc(OCCN4CCCC4)cc3)nc12
inactive: [1] 83.2% | [3] 79.2% | [4] 70.6% | [5] 59.3% | [6] 92.8% | [7] 92.7% | [8] 87.1% | [9] 52.1%
active: [2] -21.5% | [10] -8.09%

CC(=O)OC(C(=O)c1ccccc1)c1ccccc1 (stereo not given)
inactive: [1] 111% | [2] 96.5% | [3] 95.8% | [4] 107% | [5] 103% | [6] 107% | [7] 108% | [8] 114% | [9] 107% | [10] 104%

C=CC(=O)Nc1cc2c(Nc3ccc(F)c(Cl)c3)ncnc2cc1OCCCN1CCOCC1
active: [2] 2.24% | [4] 0.732% | [5] -53.1% | [6] -5.09% | [8] -24.4% | [10] -62.3%
inactive: [1] 14.9% | [3] 27.3% | [7] 53.4% | [9] 35.1%

CCOc1cc2ncc(C#N)c(Nc3ccc(OCc4ccccn4)c(Cl)c3)c2cc1NC(=O)/C=C/CN(C)C
inactive: [7] 54.1% | [8] 22% | [9] 52.8%
active: [1] 4.49% | [2] -47.5% | [3] -72.3% | [4] -40% | [5] -77.4% | [6] -36.7% | [10] -82.4%

Cc1nc(NC(=O)N2CCC[C@H]2C(N)=O)sc1-c1ccnc(C(C)(C)C(F)(F)F)c1
inactive: [1] 34.1% | [2] 80.9% | [3] 43.8% | [4] 65.3% | [5] 25.6% | [6] 54.2% | [7] 32.8% | [8] 28.1% | [9] 40% | [10] 41.4%

COC(=O)Nc1nc2ccc(C(=O)c3ccc(N(C)C4COC4)cc3)cc2[nH]1
inactive: [1] 12.7% | [3] 53.8% | [4] 37.8% | [5] 22.1% | [6] 41.5% | [7] 13.3% | [9] 44.4%
active: [2] 7.83% | [8] -7% | [10] 3.69%

C[C@@H]1COCCN1c1cc(C2([S@](C)(=N)=O)CC2)nc(-c2ccnc3[nH]ccc23)n1
active: [5] -28.4% | [8] 1.29%
inactive: [1] 17.5% | [2] 10.8% | [3] 43.1% | [4] 48% | [6] 43.5% | [7] 19% | [9] 52.8% | [10] 10.6%

Cc1cccc(Cl)c1NC(=O)c1cnc(Nc2cc(N3CCOCC3)cc(N3CCOCC3)c2)s1
inactive: [3] 61.3% | [4] 20.5% | [6] 34% | [7] 34% | [9] 64.3% | [10] 35.9%
active: [1] 3.54% | [2] 5.18% | [5] -30% | [8] 6.88%

CCOc1cccc(/C=N/NC(=O)c2ccccc2Nc2ccnc(C(F)(F)F)c2)c1O
active: [8] 0.222% | [10] -29.2%
inactive: [1] 26.2% | [2] 15.5% | [3] 18.1% | [4] 47% | [5] 23.9% | [6] 13% | [7] 17.7% | [9] 10.2%

CCNC(=O)Nc1nc2ccc(Oc3ccnc(C(=O)NC)c3)cc2s1
active: [2] 8.24%
inactive: [1] 103% | [3] 67.3% | [4] 73% | [5] 103% | [6] 92.8% | [7] 70.5% | [8] 77.6% | [9] 87.1% | [10] 40.7%
